Sampled rows, rich in hits. Any-hit rate of the full collection: about 12%.
JMJD2A Tudor inh: JMJD2A Tudor domain (human) inhibition; Potency, µM (highest dose often 114 µM), for inactives: at the highest dose activity change, negative = inhibition, usual class: inhibitors; O75164; AlphaScreen JMJD2A-Tudor / H3K4me3 peptide binding; actives 4.4% (n = 390,000); note: % is set by controls: 0 for no effect and ±100 for the full control effect; nearly all actives have a fitted effect of over 50% in size
HP1b binding inh: blocks HP1-beta chromodomain binding to methylated histone tails. P83916. Potency, µM (titrated, usually from 114 µM), for inactives: at the top dose activity change, negative = inhibition, most hits filed as inhibitors. actives 0.56% (n = 390,000). AID 540317. AlphaScreen HP1-beta / biotin-H3K9me3 peptide binding; note: nearly all actives have a fitted effect of over 70% in size
Target sequence (P83916 whole entry, looked up): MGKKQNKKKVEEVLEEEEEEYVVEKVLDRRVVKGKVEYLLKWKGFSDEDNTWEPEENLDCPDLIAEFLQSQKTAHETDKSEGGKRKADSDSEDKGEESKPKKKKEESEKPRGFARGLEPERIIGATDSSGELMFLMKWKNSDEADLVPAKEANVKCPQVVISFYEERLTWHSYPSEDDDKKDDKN
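HP1-beta protein (50 nM final) preincubated 30 min at room temperature with biotinylated H3(1-18)K9me3 peptide (50 nM) in PBS pH 7.4, 0.01% Tween-20, then compound added for 30 min. AlphaScreen streptavidin donor/nickel chelate acceptor beads (10 ug/mL final), 30 min dark, luminescence read.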
BAZ2B inh: BAZ2B (human) inhibition. actives 4.4% (n = 360,000). AlphaScreen BAZ2B-H3K14Ac peptide displacement. AID 504333. Q9UIF8. Potency, µM (doses to about 114 µM), inactives show at the top dose activity change, negative = inhibition, most hits filed as inhibitors; note: % is set by controls: 0 for no effect and ±100 for the full control effect; nearly all actives have a fitted effect of over 60% in size
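Complex of BAZ2B and biotin-H3K14Ac (50 nM apiece) forms over 30 min at RT, then faces library compounds up to 110 uM for another 30 min; AlphaScreen beads added, 20 min dark incubation, luminescence read.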
Sfp PPTase inh: Sfp phosphopantetheinyl transferase inhibition | Q9F4F7 | Biochemical Sfp PPTase activity, qHTS | Potency, µM, for inactives: largest response in the series, negative = inhibition, actives largely listed as inhibitors | actives 3.5% (n = 310,000);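 note: the enzyme is Sfp with the accession as filed and its product quenches rhodamine fluorescence; 0% = enzyme reaction without inhibitor and -100% = no enzyme wells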
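Reaction rates are the 30-min fluorescence difference (ex 525, em 598 nm) in wells containing 15 nM Sfp, 5 uM rhodamine-CoA and 12.5 uM BHQ-2-YbbR at pH 7.6 with 10 mM MgCl2.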
L3MBTL1 block: L3MBTL1 (human) inhibition; Q9Y468; AlphaScreen L3MBTL1–H3K9me1 peptide binding; Potency, µM (top dose mostly 57.1 µM), without a hit: top-dose activity, negative = inhibition, usual class: inhibitors; actives 0.66% (n = 230,000); AID 485360; note: % is set by controls: 0 for no effect and ±100 for the full control effect; nearly all actives have a fitted effect of over 60% in size
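L3MBTL1 (50 nM) pre-complexed 30 min with biotinylated H3(1-15)K9me1 peptide (75 nM), then compounds added for 30 min at room temperature; AlphaScreen streptavidin donor/nickel chelate acceptor beads (10 ug/mL final) read after 30 min dark incubation.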
G9a block: blocks human histone lysine methyltransferase G9a. Q96KQ7. Potency, µM (doses to about 102 µM), without a hit: at the top dose activity, negative = inhibition, most hits filed as inhibitors. actives 8.8% (n = 350,000). G9a H3K9 monomethylation, AlphaScreen, 2 h. AID 504332; note: % is set by controls: 0 for no effect and ±100 for the full control effect; nearly all actives have a fitted effect of over 75% in size
Target sequence (Q96KQ7 913-1193 limits assumed): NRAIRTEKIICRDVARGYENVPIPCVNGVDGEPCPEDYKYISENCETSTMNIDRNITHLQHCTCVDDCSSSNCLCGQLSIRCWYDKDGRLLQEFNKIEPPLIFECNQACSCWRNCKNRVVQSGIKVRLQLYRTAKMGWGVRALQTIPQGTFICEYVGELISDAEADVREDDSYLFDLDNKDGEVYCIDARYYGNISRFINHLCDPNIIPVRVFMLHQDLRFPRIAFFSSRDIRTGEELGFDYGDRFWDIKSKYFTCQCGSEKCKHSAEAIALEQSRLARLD
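Methyltransferase reactions run at room temperature for 2 h (20 nM enzyme, 500 nM biotin-H3K9 peptide, 20 uM SAM) after a 15 min compound preincubation; product detected by AlphaScreen beads and anti-H3K9me1 antibody.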
Active calls of the source: *; u = inconclusive; x = not tested or not shown; [ ] = remark or other dose. Calls come from the whole dose curve; as a rule, active = well fitted curve in the direction sought with a large enough effect; inconclusive = small, poorly fitted or top-dose-only effect, or another doubt; inactive = no such curve, though single readings can be large; an effect the other way counts as inactive or inconclusive. Potency is the fitted concentration of half-maximal effect.

SMILES	JMJD2A Tudor inh	HP1b binding inh	BAZ2B inh	Sfp PPTase inh	L3MBTL1 block	G9a block
Brc1ccc(-c2noc(COc3ccc4c(c3)CCC4)n2)o1	199%	-11%	56µM*	-12%	-5%	22µM*
O=C(Nc1cccs1)Nc1ccccc1Cl	-17%	-4%	-8%	45µM*	x	u
COc1ccc(C2CC(=O)c3cc(-c4nc(-c5cccc([N+](=O)[O-])c5)cs4)c(=O)n(-c4ccccc4N)c3C2)cc1 (stereo not given)	-22%	15%	-4%	x	x	-30%[59 µM]
Cc1ccc(S(=O)(=O)N2CCc3cc(C(=O)NCCc4ccccc4)ccc32)cc1	-10%	11%	-4%	x	x	-1%[59 µM]
COc1ccc(NC(=O)Nc2c(C)n(C)n(-c3ccccc3)c2=O)cc1	-13%	16%	13%	30%	2%	9%[59 µM]
CC(=O)N1CCc2c(sc3c2c(=O)n(-c2ccccc2)c(=O)n3Cc2cccc(C(F)(F)F)c2)C1	-23%	36%	1%	x	x	17%[59 µM]
COc1ccccc1CN1CCN(S(=O)(=O)c2ccc(C)cc2)CC1	20µM*	u	x	x	x	x
CC(C)(C)NC(=O)Cn1c(SCC(N)=O)nc2ccccc21	20µM*	-9%	8%	5%	5%	-7%[0.0925 µM]
O=C(/C=C/c1ccco1)NC(=S)Nc1ccc(N2CCCC2)cc1	u	35µM*	10µM*	-29%	u	u
Cc1ccc(NC(=O)C(=O)NCC(c2cccnc2)N2CCN(c3ccccc3F)CC2)cc1Cl (stereo not given)	-11%	48%	-6%	x	x	-3%[59 µM]
CCOCCCNC(=O)C1CCN(C(=O)c2cc3sccc3n2C)CC1	8%	38%	4%	x	x	6%[59 µM]
Nc1ccccc1Sc1ccc(C(=O)c2ccccc2C(=O)O)cc1[N+](=O)[O-]	u	1%	-35%	u	-11%	20µM*
Cc1cc(O)cc2c1O[C@](C)(CCC[C@H](C)CCC[C@H](C)CCCC(C)C)CC2	x	x	x	-11%	x	-35%[59 µM]
COc1cc(Cn2c(=O)sc3ccccc32)ccc1OCCC(C)C	46%	83%	62%	x	x	94%[59 µM]
CCOC(=O)C(=O)N/N=C/c1ccco1	-3%	19%	-8%	-11%	-7%	x
O=C(CSc1cccc[n+]1[O-])c1cccs1	-9%	15%	-12%	4%	8%	18µM*
O=Nc1c(-c2ccccc2)cc2ccccn12	-36%	7%	79µM*	-10%	u	40µM*
Cc1ccc(Cn2c(CNC(=O)CCc3ccccc3)nc3cccnc32)cc1	-11%	29%[57 µM]	4%	x	x	0%[59 µM]
Oc1ccccc1CNCCCN1CCOCC1	4.5µM*	6%	u	-14%	4%	8.9µM*
CC(C)c1ccccc1OCC(=O)Nc1ccc2[nH]ncc2c1	-31%	29%	0%	12%	x	71µM*
O=C(Oc1ccccc1)N1CCC2(CCCN(c3ccccn3)C2)CC1	x	x	x	1%	x	-5%[12.7 µM]
Cc1cc(C)nc(SCC(=O)Nc2ccc(N3CCOCC3)cc2)n1	-8%	51%	-5%	6%	-10%	11µM*
Cc1ccccc1N1CCN(C(=S)c2ccc(-c3ccc([N+](=O)[O-])cc3)o2)CC1	u	u	7.9µM*	20µM*	x	x
CCOC(=O)C1CCN(S(=O)(=O)c2ccc3c(c2)CC(=O)N3C)CC1	u	-11%	-13%	-8%	x	45µM*
c1ccc(SCCCCNC2CCCC2)cc1	3.2µM*	-18%[57 µM]	56µM*	-13%	2%	8.9µM*
SMILES	JMJD2A Tudor inh	HP1b binding inh	BAZ2B inh	Sfp PPTase inh	L3MBTL1 block	G9a block
O=C(O)CCn1c(-c2ccccn2)nc2ccccc21	22µM*	-16%	-7%	-21%	u	x
Cc1c(C(=O)c2ccc(N(C)C)cc2)c2ccccn2c1CCC#N	u	u	u	-3%	x	45µM*
C[C@H](N)c1nnc(SCC(=O)c2ccc(Cl)cc2)o1	-5%	10%	u	-2%	x	u
Cn1c(N)c(C(=O)COC(=O)CSc2ccc3ccccc3c2)c(=O)n(C)c1=O	-13%	17%	-2%	-7%	-1%	-32%[59 µM]
COc1ccc2c(CC(=O)Nc3ccc(C)cc3)coc2c1	-18%	-6%	-15%	x	x	-19%[59 µM]
CC(=O)C1=C(C)NC(SCC(=O)c2ccc(-c3ccccc3)cc2)=C(C#N)C1c1cccnc1 (stereo not given)	x	x	-22%	22µM*	-4%	16µM*
CCN(CC)S(=O)(=O)c1cccc(C(=O)NCCCn2ccnc2)c1	-4%	33%	-26%	10%	8%	56µM*
Cc1ccc(NC(=O)Cn2cc3c(n2)CCCC3)c(Cl)c1	2%	35%	3%	x	x	9%[59 µM]
Cc1cc(N2CCN(C)CC2)nc2ccc(NC(=S)N3CCN(c4ccc(F)cc4)CC3)cc12	-24%[11.4 µM]	14%	-31%	25%	x	-20%[59 µM]
Cc1ccc2occ(CC(=O)N(Cc3ccc(N(C)C)cc3)C3CCS(=O)(=O)C3)c2c1 (stereo not given)	u	-19%	45µM*	x	x	10µM*
COc1ccc(/C(O)=C2\C(=O)C(=O)N(CCN(C)C)C2c2cccc(OC)c2OC)cc1 (stereo not given)	-17%	12%	-28%	18%	-1%	11µM*
N#Cc1nc(Nc2ccc(C(F)(F)F)cc2)nc(NC2CCCC2)n1	-12%	x	x	x	x	x
C(=N\Nc1nc2ccccc2[nH]1)/c1ccccn1	u	27%	25µM*	23%	x	60%[59 µM]
CCOC(=O)c1ccc(NC(=O)CN2C(=O)c3cccnc3Sc3ccccc32)cc1	-26%	-11%	-25%	x	x	2%[59 µM]
C#CCOCCOCCOCCNc1nc(N2CCOCC2)nc(N2CCN(C(=O)[C@H](Cc3cc4ccccc4[nH]3)n3cc([C@@H](N)C(C)CC)nn3)CC2)n1 (stereo not given in full)	u	21%	u	-4%	-16%	u
FC(F)(F)c1ccccc1-n1c(-c2cnccn2)n[nH]c1=S	-16%	45%	-29%	u	4%	u
CC(=O)N1CCc2c(sc(NC(=O)C3COc4ccccc4O3)c2C(N)=O)C1 (stereo not given)	-12%	-4%	-25%	32µM*	x	x
CC(=O)OCCNc1cc(SCc2ccco2)c2nonc2c1[N+](=O)[O-]	50µM*	-39%	u	45µM*	-7%	45µM*

From PubChem
